The text below walks through data of PubChem BioAssay (NCATS).

Results filed as inconclusive are left out. The source made the active and inactive calls. The call rests on the fitted dose curve; in most records, active means well fitted cell-killing curve with a large enough effect; inconclusive means small, poorly fitted or top-dose-only effect; inactive means no such curve, though single readings can be large or run the other way.
Potency means the concentration at half of the fitted maximal effect.

A short description of the test: qHTS of pediatric cancer cell lines to identify multiple opportunities for drug repurposing: Primary screen for A673 cells (AID 1347092). Further: nearly all actives have a fitted effect of over 45% in size. As to conditions: A673 Ewing sarcoma viability, CellTiter-Glo ATP luminescence, 48 h; series mostly up to 46 µM. The source says: Drug repurposing or repositioning has been offered as a strategy for drug development in oncology programs. This approach has special potential for childhood cancers and other rare or orphan diseases, where the expected return on new drug development has been a disincentive to pharmaceuticals. […] In this project we exploit the poly-pharmacology of drugs to discover new indications via phenotypic screening of a panel of 19 well-characterized cell lines derived from solid tumors seen in children and adolescents. The goal is to identify approved drugs with previously unrecognized anticancer properties that has the potential to reveal new mechanisms and biological processes involved in carcinogenesis or drug resistance. We employed a titration-based paradigm (quantitative high-throughput screening or qHTS), where all compounds were tested at multiple concentrations for their effect on cell viability. Concentration-response curves (CRCs) were derived directly from the primary screen, and both potency and efficacy values were used to identify compounds with robust bioactivity profiles. We screened the NIH Chemical Genomics Center (NCGC) Pharmaceutical Collection (NPC) and Mechanism Interrogation Plate (MIPE) small molecule collections of approved and investigational compounds against these cell lines; and measured metabolically active cells after 48 hours of compound treatment as a proxy for cell viability. […] Assay Submitter: Nathalia J. Martinez, National Center for Advancing Translational Sciences, National Institutes of Health, Rockville, MD, USA; email: natalia.martinez@nih.gov. Shen, M et al. Quantitative high-throughput phenotypic screening of pediatric cancer cell lines identifies multiple opportunities for drug repurposing. Oncotarget 2017 Dec 19;9(4):4758-4772. PMID 29435139.
The cells were obtained from University of North Carolina (UNC), Pediatric Preclinical Testing Program (PPT), and Coriell Institute (CI). qHTS cell viability assay: Cells were assayed in growth media at a density of 500-1,000 cells/well. Five microliters of cells were dispensed into 1,536-well, white, solid-bottom, TC-treated plates (Greiner Bio One) using a multidrop dispenser and incubated at 37 degrees C, 5% CO2, under a humidified atmosphere for 5 hours. Twenty-three nanoliters of compounds and controls (neutral control DMSO or positive control bortezomib at final concentration of 2.3 uM) were subsequently transferred by Kalypsys pintool. For primary screens, the MIPE collection was tested at 11-point dilutions (final concentrations range from 0.78 nM to 46 µM) and the NPC collection at 8-point dilutions (final concentrations range from 0.59 nM to 46 µM). Compounds tested in follow-up screens were assayed at 11-point dilutions. Cells were incubated for 48 hours, followed by addition of 3 uL of CellTiter-Glo (Promega). After a 15min incubation at room temperature, samples were analyzed for luminescence intensity using a ViewLux High-throughput CCD imager equipped with clear filters.
Consider `N#CC(c1ccc(Cl)cc1)c1c(Cl)cc(-n2ncc(=O)[nH]c2=O)cc1Cl` (stereo not given), for which the Potency is 11.8 µM (active).

On to `Cc1ccc(NC(=O)c2ccc(CN3CCN(C)CC3)cc2)cc1Nc1nc(-c2cccnc2)cs1`, for which the Potency is 11.8 µM (active).

Take `CN1C(=O)C(Cc2c[nH]c3ccccc23)NC1=S` (stereo not given): the Potency result is “inactive”.

Consider `CC1(C)OC2CC3C4CC(F)C5=CC(=O)C=CC5(C)C4C(O)CC3(C)[C@]2(C(=O)CO)O1` (stereo not given in full), for which the Potency result is “inactive”.

For `CC(NCCc1ccc(O)cc1)C(O)c1ccc(O)cc1` (stereo not given), the Potency result was “inactive”.

As for `O=C1C(CCC(O)c2ccc(F)cc2)C(c2ccc(O)cc2)N1c1ccc(F)cc1` (stereo not given), the Potency result is “inactive”.

Regarding `CC(C)CNc1ccnc(NCc2csc(-c3ccccc3)n2)n1`, the Potency was 11.8 µM (active).

Regarding `C[C@]12CC[C@@H]3c4ccc(O)cc4CC[C@H]3[C@H]1[C@@H](O)[C@@H](O)[C@H]2O`, the Potency was 14.8 µM (active).

In the case of `CO[C@@H]1C(N(C)C(=O)c2ccccc2)C[C@H]2O[C@]1(C)n1c3ccccc3c3c4c(c5c6ccccc6n2c5c31)C(=O)NC4=O` (stereo not given in full), the Potency is 2.96 µM (active).

On to `CCCCC[C@H](O)C=C[C@H]1[C@H](O)CC(=O)[C@H]1CC=CCCCC(=O)O`, for which the Potency result is “inactive”.

Regarding `CCOC(=O)N1CCN([N+]([O-])=NOc2cc(ON=[N+]([O-])N3CCN(C(=O)OCC)CC3)c([N+](=O)[O-])cc2[N+](=O)[O-])CC1`, the Potency result was “inactive”.

Consider `C#C[C@]1(O)CC[C@H]2[C@H]3CCc4cc(OC)ccc4[C@H]3CC[C@@]21C`, for which the Potency is 18.7 µM (active).

For the compound `C[C@@]1(C(=O)Nc2ccc(F)nc2)CCCN1c1nc(Nc2cc(C3CC3)[nH]n2)c2cccn2n1`, the Potency is 0.0935 µM (active).

With `COC(=O)[C@H](c1ccccc1Cl)N1CCc2sccc2C1`, the Potency was 1.48 µM (active).

As for `CCC[C@H](Nc1nc(-c2ccc(NC(=O)NCC)c(OC)c2)ncc1C)c1cccnc1`, the Potency was 0.0187 µM (active).

On to `O=C(NCCCCN1CCOCC1)c1cc2ccccc2o1`, for which the Potency entry is “inactive”.

Regarding `CC(=O)O[C@]1(C(C)=O)CC[C@H]2[C@@H]3C=C(Cl)C4=CC(=O)[C@@H]5C[C@H]5[C@]4(C)[C@@H]3CC[C@@]21C`, the Potency is 0.469 µM (active).

`O=C1CCCC(=O)C1C(=O)c1ccc(C(F)(F)F)cc1[N+](=O)[O-]`: the Potency entry was “inactive”.

Take `CN[C@@H]1CN(c2ccc3c(=O)c(C(=O)O)cn(-c4nccs4)c3n2)C[C@@H]1OC`: the Potency is 8.12 µM (active).

For `Cc1c(-c2cccc3c(CCCOc4cccc5ccccc45)c(C(=O)O)n(Cc4cccnc4)c23)c(COc2ccc(N3CCN([S+](=O)([O-])N(C)C)CC3)cc2)nn1C`, the Potency was 23.5 µM (active).

Turning to `CNC(=O)c1cc(Oc2ccc(NC(=O)Nc3ccc(Cl)c(C(F)(F)F)c3)c(F)c2)ccn1`, the Potency was 18.7 µM (active).

With `CCOC(=O)[C@H](CCc1ccccc1)N[C@@H](C)C(=O)N1CCCC1C(=O)O` (stereo not given in full), the Potency was 18.7 µM (active).

Take `C[C@]12CCC3=C4CCC(=O)C=C4CC[C@@H]3[C@H]1CC[C@@]2(O)CC#N`: the Potency result is “inactive”.

With `Cc1ccc(NC(=O)Nc2cc(C(F)(F)F)ccc2F)cc1Nc1ccc2c(c1)NC(=O)C2=Cc1ccc[nH]1`, the Potency is 7.43 µM (active).

Regarding `O=c1[nH]nc(OCCCc2ccc(Cl)cc2)c(NCc2cccnc2)c1Br`, the Potency was 9.35 µM (active).

For the compound `Cc1cc(CS(=O)(=O)c2ccccc2)cc(OCc2ccc(CN3CCC[C@H]3CO)cc2)c1`, the Potency is 5.9 µM (active).

Take `CCNC(=O)c1noc(-c2cc(C(C)C)c(O)cc2O)c1-c1ccc(CN2CCOCC2)cc1`: the Potency was 0.148 µM (active).

With `C[C@@]1(c2cc(-c3cncnc3)c(F)cc2F)CCSC(N)=N1`, the Potency was 0.0469 µM (active).

On to `CCC=CC[C@H]1C(=O)CC[C@@H]1CC(=O)OC`, for which the Potency result is “inactive”.

Turning to `CC[C@H](C=C[C@@H](C)[C@H]1CC[C@H]2[C@@H]3CC=C4C[C@@H](O)CC[C@]4(C)[C@@H]3CC[C@]12C)C(C)C`, the Potency result was “inactive”.

In the case of `CC=C1C2C=C(C)CC1(N)c1ccc(=O)[nH]c1C2` (stereo not given), the Potency entry was “inactive”.

In the case of `Cc1csc(-c2nnc(Nc3ccc(Oc4ncccc4-c4ccnc(N)n4)cc3)c3ccccc23)c1`, the Potency is 14.8 µM (active).

Consider `CC(C)Oc1cc(Nc2nc(N[C@@H](C)c3ccc(F)cn3)ncc2Cl)[nH]n1`, for which the Potency is 9.35 µM (active).

Consider `O=C(Nc1ccccc1)Nc1ccc(-c2ccc(C(=O)[C@H]3CCC[C@H]3C(=O)O)cc2)cc1`, for which the Potency was 11.8 µM (active).

Consider `COc1cc([C@@H]2c3cc4c(cc3[C@@H](O[C@@H]3O[C@@H]5CO[C@@H](C)O[C@@H]5[C@H](O)[C@@H]3O)[C@H]3COC(=O)[C@H]23)OCO4)cc(OC)c1O`, for which the Potency is 1.48 µM (active).

Take `COc1cc2ncn(-c3cc(OCc4ccccc4S(C)(=O)=O)c(C#N)s3)c2cc1OC`: the Potency was 23.5 µM (active).

On to `C[C@@H](NC(=O)c1ncnc(N)c1Cl)c1ncc(C(=O)Nc2cc(C(F)(F)F)c(Cl)cn2)s1`, for which the Potency is 18.7 µM (active).

For the compound `CCNC(=O)[C@H]1O[C@@H](n2cnc3c(N)nc(NCCc4ccc(CCC(=O)O)cc4)nc32)[C@H](O)[C@H]1O`, the Potency result was “inactive”.

Regarding `CC[C@H](C)n1cc(C)c2c(C(=O)NCc3c(C)cc(C)[nH]c3=O)cc(-c3ccc(N4CCNCC4)nc3)cc21`, the Potency is 1.48 µM (active).

Regarding `COc1cc(Cl)cn2c(-c3cccc(NC4CNC4)n3)cnc12`, the Potency is 4.69 µM (active).
